Compound activity as filed in PubChem BioAssay.
Hits are enriched below; roughly 4.9% of the tested compounds scored in any of these assays.
HSP90 inh: HSP90 inhibitors, primary screen, cell lysate, luminescence | actives 0.91% (n = 290,000) | inhibition, % at 5.6 µM | AID 1789, 2009 | Rabbit reticulocyte lysate, luciferase refolding luminescence, 3 h | Heat shock protein HSP 90 (rabbit reticulocyte lysate; luciferase refolding);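 active = inhibition above the screen-wide mean plus 3 SD, computed separately per campaign, cut at about 16% in these data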;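 note: 0% = DMSO wells and 100% = 60 µM geldanamycin wells; inhibitors lower the luminescence because luciferase stays unfolded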
HSF1 inh: HSF1 inhibitors in luciferase reporter cells, primary screen, cell-based, NIH3T3, luminescence; actives 0.77% (n = 300,000); NIH3T3-HGL HSE-luciferase, MG132-induced, luminescence 8 h; active compounds read low; activity change, negative = inhibition, % at 7.5 µM (by protocol);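 active = more than half of replicate wells show activity change below -50%, luminescence cut by over half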;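 note: luciferase reports HSF-1 transcriptional activity via heat shock element; 0% = median of DMSO wells and -100% = zero luminescence signal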
MPTP block: mitochondrial permeability transition pore inhibitors, primary screen, biochemical, isolated mouse mitochondria, absorbance; actives 1.4% (n = 360,000); inhibition, % at 10 µM; Ca2+ swelling absorbance, 30 min;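 active = inhibition of 50% or more, scaled per plate between neutral and stimulator controls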;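 note: 0% = DMSO wells given calcium and 100% = 1 mM EGTA wells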
Platelet DG rel: inhibitors of platelet dense granule secretion, primary screen, cell-based, MLPCN, human platelets; human platelet-rich plasma, SFLLRN dense granule ATP release, luminescence; inhibition, %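 (compounds screened at 7.5 µM in platelet-rich plasma)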; actives 0.22% (n = 300,000);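 active = mean replicate score, as percent of positive control, at or above 50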
dFosB act: activators of delta FosB homodimer, primary screen, biochemical, fluorescence polarization, TAMRA-CDK5 oligo, single point | purified delta FosB; percent of positive-control signal above neutral wells | Protein FosB (Mus musculus), P13346 | actives 0.99% (n = 340,000) | activation, % at 25 µM | AID 493131, 2011;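 active = mean activation above about 17%, with every replicate also reaching it, limit read from the data, passing the limit was not always enough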
Target sequence (P13346 whole entry, looked up): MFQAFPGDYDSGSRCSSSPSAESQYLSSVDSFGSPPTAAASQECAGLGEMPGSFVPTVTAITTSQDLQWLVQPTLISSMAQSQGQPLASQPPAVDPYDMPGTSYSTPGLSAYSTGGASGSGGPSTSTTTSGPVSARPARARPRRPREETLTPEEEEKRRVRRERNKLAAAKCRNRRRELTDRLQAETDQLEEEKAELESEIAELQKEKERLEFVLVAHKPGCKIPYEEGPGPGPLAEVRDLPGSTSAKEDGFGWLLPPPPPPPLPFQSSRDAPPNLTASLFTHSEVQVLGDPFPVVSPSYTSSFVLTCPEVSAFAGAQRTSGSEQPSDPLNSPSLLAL
HSF-1 act: HSF-1 activators, primary screen, NIH3T3-HGL cells, MG132 stress, luminescence, single point | NIH3T3-HGL HSF-1 luciferase reporter, 8 h; 100% = twice DMSO control signal | activation, % at 9 µM | actives 1.7% (n = 300,000) | AID 504408, 2011;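 active = mean replicate activation of at least 50% with a set share of replicates each reaching 50%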;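 note: 0% = median of the neutral control wells and 100% = twice that signal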
Rh123 counter: fluorescence retest of MPTP screen hits in isolated mitochondria, single concentration | shares compounds with MPTP block | membrane potential, Rhodamine 123 fluorescence | inhibition, % at 10 µM | actives 78% (n = 5,000) | AID 624504, 2012; in the data active = inhibition above about 22%;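 note: 0% = DMSO vehicle and 100% = positive control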
MPTP abs DR: mitochondrial permeability transition pore inhibitors, dose response, biochemical, absorbance, uHTS hits; shares compounds with MPTP block; isolated mitochondria swelling; actives 58% (n = 780); IC50, µM; AID 651561, 2012; in the data active = IC50 below about 20 µM
MPTP counter DR: fluorescent counter-screen in isolated mitochondria, dose response, counter-screen for MPTP inhibitor project, biochemical, fluorescence, uHTS hits. shares compounds with MPTP block. isolated mitochondria counterscreen, fluorescence read-out. IC50, µM. actives 49% (n = 780); in the data active = IC50 below about 80 µM
The depositor's hits bear a star; i = inactive; ? = inconclusive; nt = no result given.

SMILES	HSP90 inh	HSF1 inh	MPTP block	Platelet DG rel	dFosB act	HSF-1 act	Rh123 counter	others
CCc1ccc(NC(=O)CSc2nnnn2C)cc1	1	13	-1	-7	-9	15	nt
CN(c1ccccc1)S(=O)(=O)c1cccc(C(=O)NNC(=O)c2ccccc2)c1	2	-4	56*	-3	-5	-21	38*
COc1cc(NC(=O)c2ccco2)ccc1NC(=O)c1ccccc1Cl	-2	4	1	-35	7	0	nt
CCn1cc(CN2CCC(C(=O)Nc3ccc(Oc4ccccc4F)cc3)CC2)c(C)n1	1	-2	1	11	-27	1	nt
O=C(NC1=NCCS1)c1cccc2ccccc12	-1	1	-1	6	-4	1	nt
COc1ccc(-c2[nH]ncc2/C=N\NC(=O)c2ccc(C(C)(C)C)cc2)cc1OC	1	4	-6	0	-9	34	nt
CCN(CC)CC(O)COC(c1ccccc1)c1ccccc1 (stereo unspecified)	1	-1	0	4	-2	-7	nt
O=C(Nc1cccc(Cl)c1)c1cccc(Oc2ccc([N+](=O)[O-])cc2Cl)c1	1	10	86*	3	5	12	97*
CC(NCC(=O)NC(=O)NCCC1=CCCCC1)c1ccc(S(N)(=O)=O)cc1 (stereo unspecified)	nt	nt	0	nt	-9	nt	nt
CN(c1ccccc1)S(=O)(=O)c1ccc(NC(=S)Nc2ccccc2)cc1	-1	-21	96*	0	1	-39	91*
Cc1cccc(CC(Cc2nc3ccccc3[nH]2)c2nc3ccccc3[nH]2)c1 (stereo unspecified)	2	-4	89*	2	-9	10	110*
CC1=CC(=O)C(C(C)C)=C/C1=N/OS(=O)(=O)c1ccccc1	2	53	96*	10	-3	83*	92*
C=C(C)Cn1c(SCC(=O)N/N=C/c2c(O)ccc3ccccc23)nc2ccccc2c1=O	-2	-4	66*	-7	-1	-11	56*
Cn1nc(-c2ccc(Cl)cc2)cc1NC(=O)Nc1ccccc1	-3	10	70*	-2	?	2	69*
CCN(c1ccccc1)S(=O)(=O)c1cc(NC(=O)Nc2ccccc2C#N)ccc1Cl	2	17	96*	5	-5	59*	95*
COc1ccccc1NC(=O)c1cc2cc(Br)ccc2cc1O	2	6	80*	-3	-20	12	28*
O=C(Nc1ccc(Cl)cc1)Nc1nnc(SCc2ccccc2)s1	-2	-1	86*	1	-2	28	89*
Cc1ccc2nc(/C(C#N)=C\c3ccc(N4CCCCC4)c([N+](=O)[O-])c3)[nH]c2c1	4	-7	56*	-9	-10	-6	64*
CCCCN(C(C)=O)c1c(CC)nc2ccc(C(=O)Nc3cccc(OCC(=O)N(C)C)c3)cn12	nt	nt	0	nt	nt	nt	nt
Cc1cc2oc(C(=O)Nc3ccc(S(=O)(=O)N4CCCC(C)C4)cc3)cc(=O)c2cc1Cl (stereo unspecified)	-4	5	73*	1	-6	32	7	MPTP abs DR=>100;MPTP counter DR=<2.5*
O=[N+]([O-])c1ccccc1/C=N/Nc1nccnc1Cl	-2	4	-3	6	-1	-9	nt
COc1ccc(CN(C)S(=O)(=O)c2nnc(NC(=O)c3cccc(F)c3)s2)cc1	-5	-1	54*	0	3	30	81*
COc1ccc(CN(C(=O)c2snc(C(N)=O)c2N)C(C(=O)NC2CCCC2)c2ccc(OC)c(OC)c2)cc1 (stereo unspecified)	-1	9	-2	-8	-4	29	nt
Cc1nn(-c2ccccc2)c(Cl)c1/C=C1\SC(=S)NC1=O	0	-11	54*	-3	-5	-5	66*
COCCCN(C(=S)Nc1cc(Cl)cc(Cl)c1)C(C)c1ccncc1 (stereo unspecified)	-2	-2	93*	-6	-11	7	99*
SMILES	HSP90 inh	HSF1 inh	MPTP block	Platelet DG rel	dFosB act	HSF-1 act	Rh123 counter	others
Cc1ccnc(NC(=O)CN(C)S(=O)(=O)c2cccc3nsnc23)c1	5	0	2	0	-4	-21	nt
CC1=NN(c2ccc(C)cc2)C(=O)/C1=C/c1ccc(-c2cc([N+](=O)[O-])ccc2O)o1	3	-3	102*	2	-11	6	46*
C=CC[n+]1ccc(/C=C2\C=Cc3cc(C)ccc3N2CC)c2ccccc21	-1	nt	102*	nt	10	nt	76*
CCOc1ccc(S(=O)(=O)N(CC)CC(=O)N2CCOCC2)cc1C	-3	-5	-1	13	2	-2	nt
Cc1ccc(-n2c(SCC(N)=O)nc3c(oc4ccccc43)c2=O)cc1	1	-5	0	-4	-19	-13	nt
Cc1ccc(Oc2c(C(N)=O)cc([N+](=O)[O-])cc2[N+](=O)[O-])cc1	-1	-5	0	11	3	2	nt
Cc1ccc(S(=O)(=O)/N=C(/NNC(=O)c2cccc(Cl)c2)c2ccccc2)cc1	3	16	2	-11	-15	43	nt
CN(CC1CCOCC1)C(=O)CC1C(=O)NCCN1Cc1ccc(F)c(F)c1 (stereo unspecified)	-1	-2	2	-5	-1	10	nt
COC(=O)c1sc(NC(=O)C2c3ccccc3Oc3ccccc32)c(C(=O)OC)c1C	-4	3	0	2	-3	28	nt
CC1CCCCC1N1CN=C(Nc2nc3ccccc3s2)NC1 (stereo unspecified)	5	2	66*	-10	2	4	-1	MPTP abs DR=>100;MPTP counter DR=>80
Nc1c(C=C2C=CC(=O)C=C2)c(=O)nc2snc(SCc3ccccc3)n12	-1	7	66*	-4	-5	24	59*
CCOC(=O)Cn1c(=N)n(CCOc2cccc(C)c2)c2ccccc21	-1	nt	88*	nt	-7	nt	0	MPTP abs DR=5.3*;MPTP counter DR=57*
CCN=C1S/C(=C\c2cc(OCC)c(O)cc2Br)C(=O)N1CC	-1	2	67*	2	-9	8	71*
CCCCNc1c(-c2ccc(Sc3ccc(OC)cc3)cc2)nc2cc(C)ccn12	nt	nt	60*	nt	-6	nt	97*
Cc1ccc2c(c1)c1c3n2CCCNC3CCC1 (stereo unspecified)	-3	-1	-5	0	0	-5	nt
CCc1cc(SC#N)cc(C)c1N	11	-13	2	18	-2	-8	nt
CCC(=O)NC(=S)Nc1ccc(NC(=O)COc2ccc([N+](=O)[O-])cc2)cc1	-2	8	9	-4	-1	36	nt
O=C1CC(NNc2nc3ccccc3s2)C(=O)N1c1ccc(F)cc1 (stereo unspecified)	4	32	2	12	11	41	nt
